Source: PubChem BioAssay
Lassa entry = inhibitors of Lassa virus binding or entry into cells; Lassa virus pseudotyped entry inhibition, cell-based qHTS; Potency, µM (titrated, usually from 49.2 µM), for the others: at the top dose activity change, negative = inhibition, actives largely listed as inhibitors; hit rate 4.1% among 18,000; AID 720533
Marburg entry = Marburg virus entry inhibition; Marburg virus pseudotype entry/binding inhibition, cell-based; Potency, µM (doses to about 49.2 µM), inactives show top-dose activity change, negative = inhibition, usual class: inhibitors; hit rate 6.5% among 18,000
* marks the source's active call; other numbers are inactive results; ? = inconclusive; · = no result shown; + = active, no number; ! = a repeat was not active; [ ] = dose if it differs, or a comment. This is a sample that favours compounds with a hit; in the whole collection about 8% have one here. Calls come from the whole dose curve; tested in HEK293 cells. % is set by controls: 0 for no effect and ±100 for the full control effect; potency is the fitted concentration of half-maximal effect.

SMILES	Lassa entry	Marburg entry
COC(=O)C(C(C)=O)[C@@H](NC(=O)OC(C)(C)C)c1ccccc1 (some centres not stated)	-19.7%[8.59 µM]	-7.0%[8.59 µM]
c1ccc(CN(CCN(Cc2ccccn2)Cc2ccccn2)Cc2ccccn2)nc1	10µM*	10µM*
COC(=O)N[C@@H](C=Cc1ccccc1)[C@@H](C)[N+](=O)[O-]	-8.7%[8.59 µM]	2.4%[8.59 µM]
Nc1ncnc2c1nc(Br)n2C1OC(CO)C(O)C1O (configuration not stated)	?	-22.1%
COc1cc(C(=O)OCCCN2CCCN(CCCOC(=O)c3cc(OC)c(OC)c(OC)c3)CC2)cc(OC)c1OC	?	7.08µM*
COC[C@H]1O[C@H](c2ccccc2)C=C[C@H]1OCC=C(C)C	16.6%[8.59 µM]	42.1%[8.59 µM]
COc1ccc(NC(=O)OCCN2CCN(Cc3ccccc3)CCC2=O)cc1	5.2%	22.2%
Nc1cccc2c(N)cccc12	-6.8%[107 µM]	3.0%[107 µM]
CC[C@@H](C)[C@@H](CO[C@@H](Cc1ccccc1)C(=O)N[C@@H](CCS(C)(=O)=O)C(=O)OC(C)C)NC[C@@H](N)CS	-18.5%	10µM*
CCC(Sc1ccccc1)C(=O)OC1CC2CCC(C1)N2C (configuration not stated)	-11.6%	8.91µM*
C[C@@H](c1ccccc1)N1C(=O)[C@@H]2[C@H]3[C@H](O)[C@H](O)CC(=NOC[C@@H](O)COCc4ccco4)[C@H]3CC[C@H]2C1=O	-3.1%[8.59 µM]	1.0%[8.59 µM]
CCOC(=O)NN=Cc1ccccc1-c1cc(OC)ccc1OC	-18.2%[8.59 µM]	-4.0%[8.59 µM]
Fc1ccc(N2CCN(Cc3ccc4c(c3)CN(Cc3cccn3-c3cccnc3)CCO4)CC2)cc1	-19.6%	?
O=C(CCCN1CCC2(CC1)C(=O)N(Cc1cccc(F)c1)CN2c1ccccc1)c1ccc(F)cc1	15.8µM*	8.91µM*
C[C@H]1C[C@@H](C)O[C@@]2(C1)C(=O)N(Cc1ccccc1C(F)(F)F)c1ccccc12	1.3%[8.59 µM]	-15.0%[8.59 µM]
CCOC(=O)OC[C@H]1O[C@H](c2ccc(C(C)=O)cc2)C=C[C@H]1Oc1ccc(-c2ccccc2)cc1	·	2.8%[8.59 µM]
Cc1c(N)nc(C(CC(N)=O)NCC(N)C(N)=O)nc1C(=O)NC(C(=O)NC(C)C(O)C(C)C(=O)NC(C(=O)NCCc1nc(-c2nc(C(=O)NCCCN[C@@H](C)c3ccccc3)cs2)cs1)C(C)O)C(O[C@@H]1O[C@@H](CO)[C@@H](O)[C@H](O)[C@@H]1O[C@H]1O[C@H](CO)[C@@H](O)[C@H](OC(N)=O)[C@@H]1O)c1cnc[nH]1 (some centres not stated)	3.55µM*	3.16µM*
COC1=C(C(=O)c2ccccc2)C(=O)[C@@]2(CC=C(C)C)C[C@H](C(=O)OCC(F)(F)F)C(C)(C)[C@@]1(CC=C(C)C)C2=O	2.0%[8.59 µM]	32.8%[8.59 µM]
CC1=C[C@]2(O[C@H](COc3ccccc3)C1)C(=O)N(C)c1ccccc12	94.6%[8.59 µM]	144.1%[8.59 µM]
Cc1cc(I)ccc1Nc1c(C(=O)NOCC2CC2)cc(F)c(F)c1F	?	11.2µM*
C/C1=C2N=C(/C=C3N=C(/C(C)=C4\[N-]C(C(CC(N)=O)C4(C)CCC(=O)NCC(C)OP(=O)([O-])OC4C(CO)OC(n5cnc6cc(C)c(C)cc65)C4O)C4(C)N=C1C(CCC(N)=O)C4(C)CC(N)=O)C(CCC(N)=O)C\3(C)C)C(CCC(N)=O)C/2(C)CC(N)=O.[CH3-].[Co+3] (configuration not stated)	2.51µM*	3.16µM*
COC(=O)C1=C(C(=O)OC)[C@@H]2N(C)c3ccccc3[C@@]23CCC(=O)N(CCCOC(C)C)C3=N1	-20.1%[8.59 µM]	-9.7%[8.59 µM]
CC(C)(O)C1O[C@H]2CC[C@@]3(C)[C@@](O)(CC[C@H]4Cc5c([nH]c6ccccc56)[C@@]43C)C2=CC1=O (some centres not stated)	31.6µM*!	?
COc1ccc([C@H]2C[C@H](n3cc(C4CC4)nn3)[C@@H](O)CN2C(=O)c2cccs2)cc1	-6.8%	1.2%
C[C@@H]1[C@@H](c2ccccc2)Oc2c(Cl)cccc2S(=O)(=O)N1Cc1cccc(Cl)c1	-10.4%	15.6%
SMILES	Lassa entry	Marburg entry
Brc1c(Br)c(Br)c2[nH]cnc2c1Br	8.6%	-22.0%
CC12C=C(C=Cc3ccc(C(F)(F)F)cc3)C(C)(C1)C(c1ccc(C(F)(F)F)cc1)CC2=O (configuration not stated)	-1.1%[8.59 µM]	6.4%[8.59 µM]
CC(C)CCOC(=O)c1ccc(N(C)C)cc1	8.0%	7.9%
CCCCCC(=O)CC[C@@H]1[C@@H](C/C=C\CCCC(=O)O)[C@@H](O)C[C@H]1O	-14.3%	4.4%
COc1ccc2c(c1)OC(C)(C)C(c1ccccc1)C2c1ccc(OCCN2CCCC2)cc1 (configuration not stated)	?	4.47µM*
CCCCC/C=C\C/C=C\C/C=C\C/C=C\CCCC(=O)Nc1ccc(O)cc1C	12.6µM*	?
C=C[C@@](C)(O)C1CC2C=CCOP(=O)(O2)O1 (some centres not stated)	-1.6%	88.9%
C=C1C(=O)OC2C=C(C)CCC=C(C)CCC12 (configuration not stated)	-14.6%	-18.9%
COc1cc(N)c(Cl)cc1C(=O)CCC1CCN(CCNS(C)(=O)=O)CC1	?	31.6µM*!
COc1cc(C(CCN2CCOCC2)c2c(OC)cc(OC)c3ccc(=O)oc23)cc(OC)c1OC (configuration not stated)	-23.4%	-11.7%
Cc1cc(/C=C/c2ccc3cc(N(C)C)ccc3[n+]2C)c(C)n1-c1ccccc1	10µM*	?
C#CCNc1ccc2c(c1)OC[C@H](C)NS2(=O)=O	·	8.0%
C[C@H]1[C@@H](C(=O)N2CCCC2)CC(=NOCc2ccccc2)C(=NOCc2ccccc2)C[C@H]1c1ccccc1	·	-29.4%[8.59 µM]
CN1C2CCC1CC(OC(c1ccc(F)cc1)c1ccc(F)cc1)C2 (configuration not stated)	?	5.62µM*
CCCCCCN1C[C@H](O)[C@@H](n2cc(C3CC3)nn2)C[C@H]1c1ccccc1	4.6%	?
COC(=O)C(C(=O)OC)[C@H]1c2ccccc2[C@@H]2C(=C[C@@H](C)[C@H]3C(=O)N(c4ccccc4)C(=O)[C@H]32)N1C(=O)OC	-9.7%[8.59 µM]	25.3%[8.59 µM]
CC(C)[C@H](CO)Nc1nc(Nc2cccc(Cl)c2)c2ncn(C(C)C)c2n1	28.2µM*	-10.8%
Cc1cc(C(=O)NCc2nnc3n2CCN(Cc2ccc(C)c(C)c2)CC3)c(C)o1	-13.9%	-15.2%
CCCCCCCCCCCCCCCCOP(=O)([O-])OCC[N+](C)(C)C	9.2%	-10.1%
CCN(CC)CCCN=C1NC(c2cccc(C(F)(F)F)c2)C(C(=O)OC)=C(C)N1CC (configuration not stated)	-28.5%[8.59 µM]	-9.6%[8.59 µM]
O=S1(=O)N[C@H](Cc2ccccc2)COc2cc(NCCO)ccc21	15.8%	20.2%
CC#C[C@]1(O)CC[C@H]2[C@@H]3CCC4=CC(=O)CCC4=C3[C@@H](c3ccc(N(C)C)cc3)C[C@@]21C	31.6µM*	?
C#CCCCON=C1C[C@@H](O)[C@@H](O)[C@@H]2[C@H]3C(=O)N([C@@H](C)c4ccccc4)C(=O)[C@@H]3CC[C@H]12	8.6%[8.59 µM]	?
C=CCCOP1(=O)O[C@H](C=C)C[C@H](C=C)O1 (some centres not stated)	-13.1%	-10.3%
COc1ccc(COC(=O)NN=C2C[C@@H](O)[C@@H](O)[C@@H]3[C@H]4C(=O)N(C[C@@H]5CCCO5)C(=O)[C@@H]4CC[C@@H]23)cc1	?	6.3%[8.59 µM]
SMILES	Lassa entry	Marburg entry
COc1ccccc1CNCCCCCCNCCCCCCCCNCCCCCCNCc1ccccc1OC	?	7.94µM*
COC(=O)CC=C[C@@H](C)[C@H](OC)c1ccccc1Br	?	0.596µM*!
NC[C@@H]1O[C@H](O[C@H]2[C@@H](O)[C@H](O[C@@H]3[C@@H](O)[C@H](N)C[C@H](N)[C@H]3O[C@H]3O[C@H](CN)[C@@H](O)[C@H](O)[C@H]3N)O[C@@H]2CO)[C@H](N)[C@@H](O)[C@@H]1O	-5.4%	7.9%
COc1ccc(-c2ccncc2)cc1C(N)=O	-14.1%	?
CC(C)[C@@H](C)/C=C/[C@@H](C)[C@H]1CC[C@H]2/C(=C/C=C3\C[C@@H](O)CC[C@@H]3C)CCC[C@]12C	22.4µM*	12.7%
Cc1ccc(O[C@@H]2[C@H](O)CO[C@H]2C=CC#Cc2ccc(C(C)(C)C)cc2)cc1	·	-34.7%[8.59 µM]
Cc1ccc(C)c(CN2CCc3nnc(CNC(=O)c4cc(C)oc4C)n3CC2)c1	-3.7%	+
CC(C)=CCCC(C)=CCON=C1C[C@@H](O)[C@@H](O)[C@@H]2[C@H]3C(=O)N(C[C@@H]4CCCO4)C(=O)[C@@H]3CC[C@H]12	-17.1%[8.59 µM]	21.6%[8.59 µM]
COc1ccc(COC(=O)NN=C2C[C@@H](O)[C@@H](O)[C@@H]3[C@H]4C(=O)N([C@@H](C)c5ccccc5)C(=O)[C@@H]4CC[C@H]23)cc1	·	-0.6%[8.59 µM]
